# PAFAH1B3 inh – inhibitors of human PAFAH1B3 | Q15102 | actives 0.28% (n = 340,000) | inhibition, % at 3.39 µM | recombinant PAFAH1B3, FP-rhodamine probe, fluorescence polarization;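 active = inhibition above the screen-wide average of all tested compounds plus 3 SD, cut at about 25% in these data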;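 note: 0% = enzyme with DMSO only and 100% = wells lacking PAFAH1B3 protein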
# Target sequence (Q15102 whole entry, looked up): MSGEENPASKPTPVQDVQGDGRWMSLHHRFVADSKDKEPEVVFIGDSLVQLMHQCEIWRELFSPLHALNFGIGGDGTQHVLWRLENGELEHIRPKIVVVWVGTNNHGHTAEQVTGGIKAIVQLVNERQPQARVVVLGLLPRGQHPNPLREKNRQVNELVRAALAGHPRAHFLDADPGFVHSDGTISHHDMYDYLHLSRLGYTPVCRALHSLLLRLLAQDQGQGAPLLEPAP
# PAFAH2 FP inh – inhibitors of human PAFAH2; Q99487; recombinant PAFAH2, FP-rhodamine activity probe, fluorescence polarization; inhibition, % at 3.39 µM; actives 0.99% (n = 340,000); AID 492956;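 active = inhibition above the mean over all tested compounds plus 3 SD, cut at about 30% in these data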;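 note: inhibitors block probe labeling of enzyme so polarization drops; 0% = enzyme with DMSO and 100% = wells lacking PAFAH2 protein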
# ZTA DNA inh – blocks Epstein-Barr virus ZTA, an EBNA-1 counter-screen; ZTA-DNA binding, fluorescence polarization; inhibition, % at 11 µM; actives 0.15% (n = 320,000); AID 2234; in the data active = inhibition above about 33%
# Target sequence (P03206 whole entry, looked up): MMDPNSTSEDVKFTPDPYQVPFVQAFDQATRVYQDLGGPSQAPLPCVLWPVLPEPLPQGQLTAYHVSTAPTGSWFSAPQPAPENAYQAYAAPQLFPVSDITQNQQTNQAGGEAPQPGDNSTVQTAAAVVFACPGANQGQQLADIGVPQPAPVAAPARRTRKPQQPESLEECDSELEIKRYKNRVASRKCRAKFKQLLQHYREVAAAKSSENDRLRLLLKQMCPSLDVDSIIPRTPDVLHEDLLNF
# PAFAH1B2 FP inh – blocks human PAF acetylhydrolase 1b catalytic subunit 2; P68402; recombinant PAFAH1B2, FP-rhodamine activity probe, fluorescence polarization; inhibition, % at 3.39 µM; actives 1.2% (n = 340,000); AID 492953;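 active = inhibition above the mean of all tested compounds plus 3 SD, cut at about 24% in these data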;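 note: 0% = enzyme with DMSO and 100% = wells lacking PAFAH1B2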
# Target sequence (P68402 whole entry, looked up): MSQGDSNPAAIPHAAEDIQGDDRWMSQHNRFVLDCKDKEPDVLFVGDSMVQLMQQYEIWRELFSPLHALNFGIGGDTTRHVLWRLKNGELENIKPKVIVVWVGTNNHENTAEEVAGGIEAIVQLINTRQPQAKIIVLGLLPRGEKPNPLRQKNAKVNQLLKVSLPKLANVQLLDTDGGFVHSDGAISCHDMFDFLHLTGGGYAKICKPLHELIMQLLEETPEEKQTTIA
# EBNA-1 inh – blocks EBNA-1 binding to DNA | inhibition, % at 14.8 µM | EBNA-1 DNA binding, fluorescence polarization | AID 1950 | actives 0.34% (n = 300,000); in the data active = inhibition above about 28%
# rCAG binder – molecules binding r(CAG) RNA repeats | actives 1.3% (n = 370,000) | inhibition, % at 3 µM | r(CAG) RNA repeat, TO-PRO-1 dye displacement fluorescence;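 active = inhibition above the plate cutoff, the mean of all test compounds on that plate plus 3 SD, cut at about 35% in these data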;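 note: 0% = DMSO alone and 100% = 100 µM mitoxantrone as full dye displacement; higher means more dye released from RNA so lower well fluorescence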
# rCAG bind conf – r(CAG) RNA repeat binding, confirmation; actives 70% (n = 4,300); shares compounds with rCAG binder; inhibition, % at 3 µM; TO-PRO-1 dye displacement fluorescence;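 active = inhibition above a per-plate cutoff, the mean inhibition of sample wells plus 3 SD, cut at about 35% in these data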;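 note: loss of TO-PRO-1 fluorescence as compound displaces dye from 1x1 AA loop RNA; 0% = DMSO only wells and 100% = 100 µM mitoxantrone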
# dCAG dye counter – counter-screen for rCAG RNA binders: DNA CAG dye complex inhibitors | shares compounds with rCAG binder | d(CAG) DNA oligo TO-PRO-1 dye displacement, fluorescence | inhibition, % at 3 µM | actives 94% (n = 4,300);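 active = inhibition above its plate's cutoff, the mean test-well inhibition plus 3 SD, cut at about 4.8% in these data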;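 note: 0% = DNA dye mix with DMSO and 100% = 100 µM mitoxantrone; hits displace the dye from DNA and so lower well fluorescence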
# Starred values were filed as active, the others as inactive; nt = no result given. Most compounds without a hit are left out; they make up all but 2.9% or so of the library.
SMILES,PAFAH1B3 inh,PAFAH2 FP inh,ZTA DNA inh,PAFAH1B2 FP inh,EBNA-1 inh,rCAG binder,rCAG bind conf,dCAG dye counter
CC(C)N1CCCCC(NC(=O)Cc2ccccc2)C1=O (stereo not drawn),nt,nt,nt,nt,nt,0.0,nt,nt
Cc1ccc(O)c(-c2cc(C(=O)Nc3ccc(S(=O)(=O)Nc4nc(C)cc(C)n4)cc3)[nH]n2)c1,6.5,0.6,-8.0,-0.5,6.7,55.0*,40.4*,11.7*
Cc1ccc(C)n1/N=C1/NC(=O)CS1,21.3,38.9*,6.3,2.2,12.0,36.1*,20.4,9.9*
O=C(/C=C/c1ccccc1)c1cc(Br)ccc(=O)c1O,11.5,36.7*,4.6,2.9,-3.0,50.8*,41.0*,17.0*
COc1ccccc1C(=O)OCC(=O)Nc1ccccc1OC(F)F,6.0,5.3,0.4,-0.6,-9.0,-2.5,nt,nt
Nn1c(SCc2ccc(Br)cc2)nnc1-c1n[nH]c2c1CCC2,nt,nt,nt,nt,nt,0.4,nt,nt
Cc1ccc(N=Cc2cc3c(cc2[N+](=O)[O-])OCO3)cc1[N+](=O)[O-],nt,nt,-1.1,nt,-0.3,38.8*,9.3,4.9*
CCC(Oc1ccc(C)cc1)C(=O)Nc1ccc(S(=O)(=O)Nc2cc(C)on2)cc1 (stereo not drawn),5.0,1.9,3.3,4.4,1.2,36.3*,20.8,2.2
COc1cccc(C(=O)Nc2cccc(C(=O)NC3=NN(c4c(Cl)cc(Cl)cc4Cl)C(=O)C3)c2)c1,21.9,-11.8,12.8,5.4,4.4,55.7*,48.4*,17.2*
CCc1ccc(S(=O)(=O)/N=C2\C=C(Nc3cccc(C(=O)O)c3)C(=O)c3ccccc32)cc1,62.7*,62.2*,19.8,38.9*,-4.9,81.1*,76.5*,37.4*
O=C(O)c1ccccc1-c1ncc(-c2ccccc2)o1,5.8,-2.7,8.0,8.1,-7.7,-0.1,nt,nt
CCOC(=O)[C@]12CCC=C1N(Cc1ccc3c(c1)OCO3)C(=O)[C@H](CC(=O)NCc1ccccc1)C2,nt,nt,nt,nt,nt,7.5,nt,nt
CCCc1cc(=O)n(-c2nc3ccccc3s2)[nH]1,1.7,25.3,2.5,1.0,9.7,16.8,nt,nt
O=C(c1cc(Br)c(Br)s1)N1CCN(C/C=C/c2ccccc2)CC1,7.9,-2.9,-2.7,-2.1,-12.8,35.7*,2.9,3.1
Cc1cccc(N2CCN(C(C(=O)NCc3ccccc3)c3ccc(C(F)(F)F)cc3)CC2)c1C (stereo not drawn),nt,nt,nt,nt,nt,2.2,nt,nt
O=C(Nc1ccc2c(c1)OCCO2)C1CCCN1C(=O)Nc1ccc(F)cc1 (stereo not drawn),9.2,-0.7,8.5,1.6,4.3,-2.7,nt,nt
COc1ccc(/C=C2/SC(=O)N(NS(=O)(=O)c3ccccc3)C2=S)cc1OC,-8.1,6.1,13.4,3.9,0.0,68.9*,57.9*,22.8*
O=C1NN(c2cccc(Br)c2)C(=O)/C1=C\c1ccccc1,14.5,0.6,2.7,15.2,8.5,77.5*,38.8*,10.9*
O=C1NC(c2ccccc2)c2c(-c3ccccc3)n[nH]c21 (stereo not drawn),nt,nt,nt,nt,nt,-0.5,nt,nt
C=CCN(C(=O)[C@@H](C)[C@@H](O)c1ccc(Cl)cc1)c1ccccc1,nt,nt,nt,nt,nt,-2.6,nt,nt
COCCCN1C(=O)[C@H](CC(=O)N2CCN(C(=O)c3ccco3)CC2)[C@]2(C(=O)OC)CCCCC=C12,nt,nt,nt,nt,nt,3.3,nt,nt
COc1ccc(C2CC(c3ccccc3)=NN2c2ccc(Cl)c(C(=O)O)c2)cc1 (stereo not drawn),9.7,7.2,4.7,1.3,0.0,60.7*,55.4*,17.0*
Cc1ccc(SCC(=O)NCC(C)C)cc1,0.7,4.3,1.3,14.9,3.2,-0.6,nt,nt
CCCCCCCCN1C(=O)[C@H](CC(=O)NCCC(C)C)C[C@@]2(C(=O)OCC)CCC=C12,nt,nt,nt,nt,nt,2.3,nt,nt
O=C(Nc1ccc(S(=O)(=O)Nc2cnc3ccccc3n2)cc1)c1ccc([N+](=O)[O-])cc1Cl,10.9,-2.2,-12.9,2.2,5.5,48.7*,32.8,6.0*
SMILES,PAFAH1B3 inh,PAFAH2 FP inh,ZTA DNA inh,PAFAH1B2 FP inh,EBNA-1 inh,rCAG binder,rCAG bind conf,dCAG dye counter
O=C(Nc1ccc(Cl)cc1C(=O)O)c1ccc2c(c1)C(=O)N(Cc1ccco1)C2=O,-0.7,7.4,0.6,8.7,-9.7,86.1*,88.1*,74.8*
COc1ccc(C(=O)O)cc1S(=O)(=O)Nc1cc(C(F)(F)F)ccc1N1CCCCC1,nt,nt,nt,nt,nt,46.4*,31.7,7.1*
O=C(NNc1nc2c(F)cccc2s1)c1cc(=O)c2ccccc2o1,13.9,0.0,9.6,8.6,5.4,57.8*,68.3*,24.3*
O=S(=O)(c1ccc(Cl)s1)N1CCC(c2nc3ccccc3o2)CC1,nt,nt,nt,nt,nt,4.1,nt,nt
CCc1ccc(OCC(=O)Nc2nnc(-c3ccco3)s2)cc1,-1.3,6.0,4.2,-1.1,-10.3,51.7*,3.4,-0.3
C/C=C/c1ccc(OCC(=O)O)c(OC)c1,1.5,-3.0,9.6,4.9,2.0,-1.2,nt,nt
N#Cc1cccc(NC(=O)COC(=O)c2cc(S(=O)(=O)Nc3ccccc3Cl)ccc2O)c1,4.9,76.7*,nt,8.0,nt,52.0*,45.1*,15.4*
COc1ccc(-c2nn(-c3ccccc3)cc2C(=O)Nc2cccc(C(=O)O)c2)cc1[N+](=O)[O-],-4.8,-13.1,6.0,-4.6,2.7,70.5*,61.0*,24.1*
O=C(COC(=O)c1cccs1)Nc1nc(-c2ccccc2)cs1,2.9,9.2,8.7,-4.3,11.4,3.8,nt,nt
Cc1ccc2nc(-c3ccc(NS(=O)(=O)c4c(C)n(C)c(=O)n(C)c4=O)cc3)sc2c1,3.0,1.3,-1.6,-1.8,-3.7,7.5,nt,nt
Cc1cc(/C=C2\C(=N)N3N=C(S(C)(=O)=O)SC3=NC2=O)c(C)n1Cc1ccccc1,5.1,-4.7,-3.9,17.4,7.2,65.8*,89.0*,61.6*
CCn1cc(C(=O)OCC(=O)Nc2c(C)cccc2C)c(=O)c2ccc(C)nc21,1.7,14.5,0.8,3.7,-9.9,-4.1,nt,nt
CC1CCN(c2ccc(C(=O)O)cc2NS(=O)(=O)c2ccc(Br)cc2)CC1,7.1,10.5,-1.1,28.2*,-4.9,34.7*,37.0*,11.0*
O=C(NC(Nc1ncc(S(=O)(=O)c2ccc([N+](=O)[O-])cc2)s1)(C(F)(F)F)C(F)(F)F)c1ccc(Cl)cc1,7.3,6.4,1.9,13.7,1.9,45.6*,51.5*,13.9*

# Assay outcomes from PubChem.
